Screening data from PubChem BioAssay.
Most compounds without a hit are left out; they make up all but 2.4% or so of the library.
D2 antagonist: antagonists of human D2 dopamine receptor | HEK293 TREx D2 cells, calcium flux, dopamine EC80 | inhibition, % at 10 µM | 2% of 340,000 active | AID 485344; in the data active means inhibition above about 30%; inactive means below that, where a call was filed
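Compounds are added to dye-loaded, induced HEK293 T-REx cells coupled to calcium release via D2; after a 3 min kinetic read an EC80 dopamine stimulus is given and fluorescence is recorded for 3 more min.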
D2 ag-1: human D2 receptor agonism in beta-arrestin assay; P14416; DiscoveRx PathHunter D2 beta-arrestin, luminescence, 90 min; 100% = 57 uM dopamine signal; activation, % (concentration not given with the values); 0.084% of 360,000 active; AID 624465; in the data active means activation above about 40%; inconclusive means between about 15% and that limit
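DiscoveRx PathHunter D2 beta-arrestin cells (2,100/well) attached overnight, then compound-stimulated 90 min at 37 C in HBSS/10 mM HEPES/0.1% Tween-20 buffer; beta-galactosidase complementation read by luminescence after 1 h at ambient temperature. Dopamine 57 uM final (EC100) as control.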
D2 ag-2: agonists of human D2 dopamine receptor | HEK293 T-REx D2 cells, calcium flux agonist mode | 0.53% of 340,000 active | P14416 | activation, % at 2 µM;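 active means activation over 3 SD above normal in the single-dose calcium agonist read, cut at about 30% in these data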
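Agonism is scored from calcium flux in a force-coupled, inducible HEK293 cell line expressing D2, read kinetically for 180 s after compound addition against dopamine controls.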
D2 PAM-1: potentiates the human D2 dopamine receptor allosterically; 0.23% of 360,000 active; potentiation, % (no concentration beside the values); DiscoveRx D2 beta-arrestin cells, luminescence, 90 min; 100% = 57 uM dopamine signal; AID 624464; in the data active means potentiation above about 50%; inconclusive means mostly about 30% to 49%
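PathHunter D2 cells, attached overnight at 37 deg C, received compound in DMSO plus dopamine at EC20 (50 nM final) for 90 min at 37 deg C. Beta-arrestin recruitment was read as luminescence after 1 h with detection reagent at ambient temperature.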
B2AR arrestin: recruits beta-arrestin to the human beta2-adrenergic receptor | P07550 | beta-arrestin recruitment to beta2AR, cell-based reporter | 0.02% of 330,000 active | Potency, µM (top dose mostly 46.1 µM), usual class: activators | AID 492947; further: nearly all actives have a fitted effect of over 65% in size
D2 PAM-2: positively modulates the human D2 dopamine receptor allosterically | 0.34% of 340,000 active | P14416 | potentiation, % at 10 µM | AID 485347 | HEK293 T-REx D2, calcium flux, EC20 dopamine potentiation;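 active means potentiation over 3 SD above the plate norm, cut at about 30% in these data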
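Tetracycline-induced Hek293 Trex D2 cells, force-coupled to calcium, loaded with no-wash calcium dye. Compound added with 180 s kinetic read for agonism, then EC20 dopamine and a further 180 s read for potentiation.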
D3 arrestin ag: D3 receptor agonism confirmed, beta-arrestin readout; shares compounds with D2 ag-2; DiscoveRx D3 beta-arrestin cells, luminescence, 90 min; Potency, µM (titrated, usually from 76.9 µM), hits mostly activators; 4% of 2,300 active; AID 720506; further: nearly all actives have a fitted effect of over 70% in size
Target sequence (P35462 whole entry, looked up): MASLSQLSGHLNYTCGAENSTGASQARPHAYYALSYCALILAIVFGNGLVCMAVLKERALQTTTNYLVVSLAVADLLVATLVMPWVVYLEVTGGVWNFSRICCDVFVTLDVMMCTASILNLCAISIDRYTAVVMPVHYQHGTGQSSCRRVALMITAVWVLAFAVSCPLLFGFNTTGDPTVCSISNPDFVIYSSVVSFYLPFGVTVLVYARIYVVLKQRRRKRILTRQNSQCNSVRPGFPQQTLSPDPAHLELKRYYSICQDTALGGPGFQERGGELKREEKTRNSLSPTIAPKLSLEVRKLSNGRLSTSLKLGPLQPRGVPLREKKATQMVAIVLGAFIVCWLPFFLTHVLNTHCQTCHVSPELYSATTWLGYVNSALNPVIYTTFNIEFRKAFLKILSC
D2 ag-3: D2 receptor agonism, beta-arrestin counterscreen; shares compounds with D2 ag-2; DiscoveRx PathHunter D2 beta-arrestin, luminescence, 90 min; response scale: percent relative to full dopamine signal; Potency, µM (doses to about 76.9 µM), actives largely listed as activators; 5.9% of 2,300 active; AID 720507; further: nearly all actives have a fitted effect of over 70% in size
Each line names hits and unclear results; the compound was inactive in the other large screens (follow-up assays come after a bar, where shown). Unless noted, the call rests on the fitted dose curve; in most records, active means well fitted activation curve with a large enough effect; inconclusive means small, poorly fitted or top-dose-only effect; inactive means flat fitted curve, though single readings scatter.

COc1ccc(C(=O)NCN2CCN(c3ccccc3)CC2)cc1OC	D2 ag-2 64 | D3 arrestin ag inactive | D2 ag-3 inactive
CC(=O)Cn1c(CN2CCCCC2)nc2ccccc2c1=O	none
COc1cccc(-c2nn(C)c3sc(C(=O)NCc4cc(OC)ccc4OC)cc23)c1	none (no result: D2 antagonist, D2 ag-1, D2 PAM-1, B2AR arrestin)
O=C(/C=C/c1ccccc1)NCc1ccco1	none
CC(C)C(=O)N1CCC(CN=Cc2c(O)n(C3CCCCC3)c(=O)n(C3CCCCC3)c2=O)CC1	none
CCCCC1(C)OC(=O)C(=Cc2ccc(N(C)C)cc2)C(=O)O1 (centres undefined)	none
O=C(NCc1ccccc1Cl)c1ccc2ccccc2n1	none
O=C1CN(C(=O)CSc2nnnn2C2CC2)c2ccccc2N1	none
Cc1ccc2c(c1)C(O)(CC(=O)/C=C/C=C/c1ccccc1)C(=O)N2 (centres undefined)	D2 antagonist 45, D2 ag-2 48 | D3 arrestin ag inactive | D2 ag-3 inactive
c1ccc(Cc2noc(CN3CCN(CCOc4ccccc4)CC3)n2)cc1	D2 antagonist 55, D2 ag-2 63 | D3 arrestin ag inconclusive | D2 ag-3 inactive
CCS(=O)(=O)N1CCN(C(C)CCc2ccccc2)CC1 (centres undefined)	D2 ag-2 61.0 | D3 arrestin ag inconclusive | D2 ag-3 inconclusive
COc1ccc(C(=S)N2CCOCC2)cc1OC(=O)c1ccc([N+](=O)[O-])cc1[N+](=O)[O-]	D2 ag-1 inconclusive, D2 PAM-1 inconclusive
O=C(CSc1nnc(Cc2ccccc2)n1-c1ccc(Cl)cc1)N1CCOCC1	D2 ag-2 40.0 | D3 arrestin ag inactive | D2 ag-3 inactive
CCOc1cc(C(Nc2cc(C)ccn2)c2ccc3cccnc3c2O)ccc1OC (centres undefined)	none (no result: D2 antagonist, D2 ag-1, D2 PAM-1, B2AR arrestin)
CCCCOc1ccc(C(=O)N2CCN(c3ccc(N4CCOCC4)nn3)CC2)cc1	none
O=C1C2CCCN2C(=O)N1CCCCN1CCN(c2ccccc2)CC1 (centres undefined)	D2 antagonist 61.9, D2 ag-1 inconclusive, D2 ag-2 85.7 | D3 arrestin ag inconclusive | D2 ag-3 inconclusive
CC(=O)Cn1cnc2c(cnn2-c2ccc(C)c(C)c2)c1=O	none
CN(C(=O)COC(=O)C1CCN(S(=O)(=O)c2ccc3c(c2)OCCO3)CC1)c1ccccc1	none
CC(CCN1CCN(c2ccccn2)CC1)c1ccccc1 (centres undefined)	D2 antagonist 62.7, D2 ag-1 inconclusive, D2 ag-2 73.7 | D3 arrestin ag inconclusive | D2 ag-3 inconclusive
COc1cccc(CN2CCN(C3CCN(c4ccccc4F)CC3)CC2CCO)c1 (centres undefined)	none
Nc1c(C(=O)CSc2n[nH]c(-c3ccccc3)n2)c(=O)[nH]c(=O)n1C1CC1	D2 ag-1 inconclusive, D2 ag-2 66 | D3 arrestin ag inactive | D2 ag-3 inactive
CN1CCc2c(sc(NC(=O)c3ccc([N+](=O)[O-])o3)c2C(N)=O)C1	D2 ag-2 74.6 | D3 arrestin ag inactive | D2 ag-3 inactive
CCOc1ccc(NC(C)=O)cc1N	none | D3 arrestin ag inactive | D2 ag-3 inactive
CC1=Nc2cc(Cl)ccc2Oc2ccccc21	none
CC(CCc1ccc(O)cc1)NC1C2CC3CC(C2)CC1C3 (centres undefined)	D2 antagonist 71, D2 ag-2 38 | D3 arrestin ag inactive | D2 ag-3 inactive
CCCCN(C)CCCNC(=O)CC1Oc2ccccc2NC1=O (centres undefined)	D2 antagonist 62.5, D2 ag-2 85.2 | D3 arrestin ag inconclusive | D2 ag-3 inconclusive
Cc1ccccc1OCCCN1CCCC1	none (no result: D2 antagonist, D2 ag-2, D2 PAM-2)
N/C(=N\OS(=O)(=O)c1ccccc1)c1cccnc1	none
CC(NC(=O)CN1C(=O)c2ccccc2C1=O)c1ccccc1 (centres undefined)	none (no result: D2 antagonist, D2 ag-2, D2 PAM-2)
C=CCN1C(=O)c2cccc3c(N4CCCCC4)ccc(c23)C1=O	none
CCOC(=O)Cc1c(C)nc2c(-c3ccccc3)c(-c3ccccc3)[nH]n2c1=O	none
CC(=O)c1c(C)[nH]c(C(=O)OCC(=O)Nc2nnc(-c3ccccc3)o2)c1C	D2 antagonist 35 | D3 arrestin ag inactive | D2 ag-3 inactive
NC(=O)N/N=C/c1ccccc1OCc1cccc2ccccc12	none
CCCOc1ccc(C(=O)N2CCN(c3ccc(N)cc3Cl)CC2)cc1	D2 ag-2 30.9 | D3 arrestin ag inactive | D2 ag-3 inactive
COc1ccc(CN(C(=O)/C=C/C(=O)c2ccc(OC)cc2O)C(C(=O)NC2CCCCC2)c2ccncc2)cc1 (centres undefined)	D2 ag-2 34.6 | D3 arrestin ag inactive | D2 ag-3 inactive
CN(C)c1ccc(C2C3CCCc4ccccc4C3=NN2C)cc1 (centres undefined)	none (no result: D2 antagonist, D2 ag-2, D2 PAM-2)
COCC(=O)n1nc(-c2ccccc2)nc1NCc1ccccc1	none
CN(CC(=O)N1CCN(Cc2ccccc2)CC1)C(=O)Cc1cccc2ccccc12	D2 ag-2 36.9 | D3 arrestin ag inactive | D2 ag-3 inactive
Cc1cccc(C)c1NC(=O)C[n+]1cc(-c2ccccc2)n2c1CCC2	D2 ag-2 75 | D3 arrestin ag inactive | D2 ag-3 inactive
Cc1[nH]c2ccccc2c1C(=O)CN1C(=O)C(=O)N(C2CCCC2)C1=O	none | D3 arrestin ag inactive | D2 ag-3 inactive
CC(OC(=O)c1cc[n+]([O-])cc1)C(=O)Nc1ccc(C(N)=O)cc1 (centres undefined)	none | D3 arrestin ag inactive | D2 ag-3 inactive
COC(=O)C1=C(C)OC(N)=C(C#N)C1c1cc2cc(C)ccc2nc1Cl (centres undefined)	none
CC(C)(C)c1ccc(NC(=O)c2ccc3c(c2)S(=O)(=O)c2ccccc2C3=O)cc1	none (no result: D2 antagonist, D2 ag-2, B2AR arrestin, D2 PAM-2)
O=C(Nc1cccc(C(=O)N2CCOCC2)c1)c1ccc([N+](=O)[O-])cc1	D2 ag-2 39.4 | D3 arrestin ag inconclusive | D2 ag-3 inactive
O=C(Cn1c(=O)cnc2ccccc21)NNC(=O)c1ccc(Cl)cc1	none (no result: D2 antagonist, D2 ag-2, D2 PAM-2) | D3 arrestin ag inactive | D2 ag-3 inactive
CCn1cc(C(=O)N[C@H](C(=O)NC(C)(C)CO)C(C)C)c(=O)c2cc3c(cc21)OCO3	none
